Measured values taken from PubChem BioAssay (NCATS).
Records with an inconclusive call do not appear. Entries that show only a call come without a potency. The source made the active and inactive calls. The call rests on the fitted dose curve.

What follows are molecules tested against Bile acid receptor (Homo sapiens) (UniProt Q96RI1) (assay: qHTS assay for small molecule antagonists of farnesoid X receptor signaling (AID 588526)). Settings: HEK293T FXR-UAS-bla, beta-lactamase ratio, antagonist mode; series mostly up to 76.7 µM.
From the text: NIH Chemical Genomics Center [NCGC] U.S. Environmental Protection Agency [EPA] National Institutes of Environmental Health Sciences [NIEHS] National Toxicology Program [NTP] NCGC Assay Overview The farnesoid-X-receptor (FXR), a nuclear hormone receptor is highly expressed in liver, intestine, kidney and adrenal cortex. Natural ligands of FXR are the bile acids (Cholic acid, Chenodeoxy cholic acid etc). It is an important regulator of diverse metabolic pathways, including the bile acid homeostasis, lipid and glucose metabolisms. FXR regulates the expression of target genes by binding either as a monomer or as a heterodimer with RXR (retinoid X receptor). As FXR regulates a large number of target genes involved in bile acid, lipoprotein and glucose metabolisms, it is a potential pharmacological target for bile acid and lipid disorders. Thus screening environmental chemicals on FXR signaling can be used for the studies focused on metabolic syndrome, hepatic and intestinal toxicity etc.
NCGC Assay Protocol Summary Using a beta-lactamase reporter-gene under control of Farnesoid X receptor (FXR) response element, a cell-based assay [GeneBLAzer FXR-UAS-bla assay developed by Invitrogen] was used to measure FXR ligands signaling. GeneBLAzer FXR-UAS-bla HEK293T cells were used with assay medium containing 10% dialyzed FBS. The assay was performed in clear bottom black Greiner 1536-well plates. Guggulsterone were used in the screen as the positive control. Library compounds were measured for their ability to inhibit the reporter gene activity. Compounds were screened in a titration series in 1536-well format. The fluorescence intensity (405 nm excitation, 460/530 nm emission) was measured using an EnVision plate reader. Data was normalized relative to Chenodeoxycholic acid (50 uM, 100%), and DMSO only wells (basal, 0%). Concentration-response titration points for each compound were fitted to the Hill equation yielding concentrations of half-maximal inhibition (IC50) and maximal response (efficacy) values. qHTS protocol for FXR beta-lactamase assay in antagonist mode [Step] [Parameter] [Value] [Description] 1. Reagent; 5 uL; 5000 cells/well 2. Incubation; 37 C for 5-7 hrs 3. Compounds; 23 nL; 0.59 nM to 92 uM 4. Controls (Guggulsterone, FXR antagonist); 23 nL, - One column of dose response, start 200 uM, 1:2 dilutions in duplicates 5. Agonist (Stimulator); 1uL; Chenodeoxycholic acid at 100 uM and 50 uM final concentrations 6. Incubation; 37 C for 16 hrs 7. Detection reagent; 1 uL of CCF4-dye 8. Incubation; RT for 2 hrs 9. Detection; Fluorescence; Envision plate reader
Potency means the concentration at half of the fitted maximal effect.

Bile acid receptor (Homo sapiens), sequence (Q96RI1 whole entry, looked up): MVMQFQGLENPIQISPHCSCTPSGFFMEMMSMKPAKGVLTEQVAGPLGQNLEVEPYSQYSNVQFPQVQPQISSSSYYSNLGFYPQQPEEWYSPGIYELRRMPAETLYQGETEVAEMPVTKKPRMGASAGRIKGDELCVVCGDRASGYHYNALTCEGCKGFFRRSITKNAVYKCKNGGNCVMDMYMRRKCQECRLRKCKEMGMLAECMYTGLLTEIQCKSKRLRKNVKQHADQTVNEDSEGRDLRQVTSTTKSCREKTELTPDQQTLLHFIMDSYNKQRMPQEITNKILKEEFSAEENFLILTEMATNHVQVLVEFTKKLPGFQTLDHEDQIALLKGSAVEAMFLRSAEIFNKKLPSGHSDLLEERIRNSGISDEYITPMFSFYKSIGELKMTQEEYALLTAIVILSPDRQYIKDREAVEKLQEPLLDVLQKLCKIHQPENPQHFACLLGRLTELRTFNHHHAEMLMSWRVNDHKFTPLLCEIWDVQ

SMILES | Potency
CCCCOC(=O)[C@@H](C)Oc1ccc(Oc2ccc(C(F)(F)F)cn2)cc1 | inactive
CC(C)(C)[C@H](O)[C@H](Cc1ccc(Cl)cc1)n1cncn1 | inactive
C[Si](C)(Cl)[Si](C)(C)Cl | inactive
Nc1c(N=Nc2ccc(S(=O)(=O)CCOS(=O)(=O)O)cc2)c(S(=O)(=O)O)cc2cc(S(=O)(=O)O)c(N=Nc3ccc(S(=O)(=O)CCOS(=O)(=O)O)cc3)c(O)c12 | inactive
CC(C)(C)c1ccc(C(=O)O)cc1 | inactive
c1ccc(B(c2ccccc2)c2ccccc2)cc1 | inactive
O=C(OCCOCCOC(=O)c1ccccc1)c1ccccc1 | inactive
O=C1CCC(C2CCCCC2)CC1 | inactive
CC(C)C[C@H](NC(=O)OCC1c2ccccc2-c2ccccc21)C(=O)O | inactive
C[Si]1(C)O[Si](C)(C)O[Si](C)(C)O1 | inactive
O=C(O)CN(CCO)CCN(CC(=O)O)CC(=O)O | inactive
CCCCCCCCCCCCCCCCCCN | inactive
c1ccc2c(c1)ccc1c3ccccc3ccc21 | inactive
O=C(O)c1ccc2c(c1)C(=O)OC2=O | inactive
C/C=C/C/C=C\CCCCCCCCOC(C)=O | inactive
CCc1c(C(=O)O)c(=O)cnn1-c1ccc(Cl)cc1 | inactive
C[Si]1(C)O[Si](C)(C)O[Si](C)(C)O[Si](C)(C)O1 | inactive
NCCCCCCCCCCCC(=O)O | inactive
O=C(O)CN(CCCN(CC(=O)O)CC(=O)O)CC(=O)O | inactive
CN(C)Cc1cc(CN(C)C)c(O)c(CN(C)C)c1 | inactive

SMILES | Potency
CCCCCCCCCCCO | inactive
CCCCCCOCCOCCO | inactive
CS(C)=O | inactive
CCCCCCCCCCCC(=O)OC | 20 µM (active)
CCOC(=O)c1ccccc1C | inactive
NCCCCCCCCCCC(=O)O | inactive
CCCCCCCCCCCCCCC(=O)OC | inactive
CCC/C(=N\OCC)C1=C(O)CC(O)(CC(C)S(=O)(=O)CC)CC1=O (stereo not given) | inactive
CCCC/C=C\CCCCCCCCCC=O | inactive
BrC1CCC(Br)C(Br)CCC(Br)C(Br)CCC1Br (stereo not given) | inactive
CCOC(=O)C(C)Oc1ccc(Oc2cnc3cc(Cl)ccc3n2)cc1 (stereo not given) | inactive
CCCCCCc1ccc(N)cc1 | inactive
Cc1ccc(C(=O)c2ccccc2)cc1 | inactive
CCCCCCCCCCCCO | inactive
NC(=O)Cc1cccc2ccccc12 | inactive
CC(=O)CC(=O)Nc1ccc(C)cc1C | inactive
CCCCCCCOC(=O)c1ccccc1C(=O)OCCCCCCC | inactive
CC(C)OC(=O)c1ccccc1C(=O)OC(C)C | inactive
COCCOCCOCCOC | inactive
O=c1[nH]sc2ccccc12 | 44.7 µM (active)
